19 compounds from PubChem BioAssay (EPA / NIEHS) can be followed below.

Test [1] in a line: CCTE_Shafer_MEA_dev_per_network_spike_spike_percent: CCTE's Neural Network Formation Assay for Percent of Spikes in a Network Spike, Shafer Lab (AID 2284054; active means hit-call score of the fitted dose curve at least 0.9, where 1 is the maximum; inactive means score below 0.9). In short, it runs like this: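 Rat primary cortical cultures, 1.5 x 10^5 cells/well on MEA. Continuous compound exposure d0–12, medium/compound renewed DIV 5, 9. Network-spike spike % (0.05 s peak window), AUC over 4 recordings, DMSO baseline.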

For a further test, the system named is DIO3 (gene 1735). Put plainly: CCTE_GLTED_hDIO3: CCTE's human Deiodinase 3 (DIO3) Inhibition Assay, Great Lakes Toxicology and Ecology Division (GLTED) Lab (AID 2284055).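 On AC50: potency is for inhibition seen as loss of released iodide signal.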 The method in brief:
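Absorbance from the Sandell-Kolthoff reaction reports iodide released by human DIO3 during a 3-hour incubation with chemical. Inhibition scored as signal loss against DMSO controls.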

Test [2] is described as follows: CCTE_Shafer_MEA_dev_LDH: CCTE's Lactate Dehydrogenase Assay for Cytotoxicity in the Neural Network Formation Assay, Shafer Lab (AID 2284068).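 Further: exposure for twelve days from plating with re-dosing on DIV 5 and 9.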 The method in brief:
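Rat cortical primary neurons, MEA culture; dosing day 0–12, full medium plus compound exchange DIV 5, 9. Read-out: LDH enzyme activity, spectrophotometric. DMSO = negative control/baseline; signal loss → cytotoxicity.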

Test [3] in a line: CCTE_Shafer_MEA_acute_AB: CCTE's Alamar Blue Assay for Cytotoxicity in the Neural Acute Assay, Shafer Lab (AID 2284069).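 Further: active compounds lower the viability signal compared with DMSO wells.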 The method in brief:
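Read-out: resazurin fluorescence (ex 544, em 590 nm) after CTB reagent at 1:6 dilution in fresh media. Cells: primary rat cortical neuron networks, DIV 13 or 15, chemically exposed on MEA plates; DMSO as negative control/baseline.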

Test [4] is described as follows: CCTE_Shafer_MEA_dev_AB: CCTE's Alamar Blue Assay for Cytotoxicity in the Neural Network Formation Assay, Shafer Lab (AID 2284083).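 Further: resazurin reduction fluorescence as viability of cultured neurons; twelve days of exposure from plating with re-dosing on DIV 5 and 9.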 The method in brief: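 Rat cortical primary cultures, 1.5 x 10^5 cells/well on MEA; continuous compound exposure over 12 days of network development, re-dosed with full medium change DIV 5 and 9. Alamar Blue fluorescence; loss of signal = cytotoxicity vs DMSO baseline.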
On the technique in general: Resazurin is reduced to fluorescent resorufin, in cell work by metabolically active cells.

A short description of test [5]: CCTE_Shafer_MEA_dev_mutual_information_norm: CCTE's Neural Network Formation Assay for Mutual Information Normalization, Shafer Lab (AID 2284091; active means hit-call score of the fitted dose curve at least 0.9, where 1 is the maximum; inactive means score below 0.9;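 on AC50: mutual information between electrodes summarised as area under curve across four recording days; potency is for a decrease in mutual information relative to DMSO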). The method in brief: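 Developing rat cortical networks on 16-electrode MEA wells are treated throughout formation (DIV 0–12). Shared electrode information is recorded four times, converted to area-under-curve, and fitted for decreases against DMSO vehicle.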

Test [6] in a line: CCTE_Shafer_MEA_dev_correlation_coefficient_mean: CCTE's Neural Network Formation Assay for Mean Correlation Coefficient, Shafer Lab (AID 2284093; active means hit-call score of the fitted dose curve at least 0.9, where 1 is the maximum; inactive means score below 0.9;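 on AC50: well mean pairwise spike train correlation integrated as AUC over recording days 5 to 12; potency fitted for loss of correlation relative to DMSO vehicle wells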). In short, it runs like this: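 Rat cortical cultures, 1.5 x 10^5 cells/well, dosed from day 0 for 12 days. Spontaneous spikes recorded DIV 5/7/9/12; electrode-pair correlation coefficients averaged, AUC taken. Fit in loss direction vs DMSO.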

Test [7] is described as follows: CCTE_Shafer_MEA_acute_LDH: CCTE's Lactate Dehydrogenase Assay for Cytotoxicity in the Neural Acute Assay, Shafer Lab (AID 2284086).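 Further: active means LDH release rises above DMSO vehicle level.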 In short, it runs like this: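 Rat cortical neurons cultured on microelectrode arrays; baseline 40-min recording, compound added, second 40-min recording; medium then sampled for released LDH (colorimetric kit, 490 nm). DMSO = negative control.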

Test [8] is described as follows: UKN5_HCS_SBAD2_cell_viability: Viability Assessment in the University of Konstanz (UKN) Leist Lab Neurite Outgrowth Assay in human iPSC-derived immature Dorsal Root Ganglia Neurons (UKN5) (AID 2284056; active means hit-call score of the fitted dose curve at least 0.9, where 1 is the maximum; inactive means score below 0.9). The method in brief: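 iPSC-derived immature peripheral neurons (SBAD2) seeded on Matrigel with CHIR99021, SU5402 and DAPT, dosed 1 h later for 24 h. Viability from Hoechst H-33342 and calcein-AM live staining, high-content imaging; bidirectional fit versus DMSO.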

A short description of test [9]: UKN5_HCS_SBAD2_neurite_outgrowth: University of Konstanz (UKN) Leist Lab Neurite Outgrowth Assay in human iPSC-derived immature Dorsal Root Ganglia Neurons (UKN5) (AID 2284070; active means hit-call score of the fitted dose curve at least 0.9, where 1 is the maximum; inactive means score below 0.9). Particulars: actives raise or lower the signal. The method in brief: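 Read-out: calcein-AM-stained neurite area by high-content imaging, Hoechst H-33342 for viability, after 24 h exposure of iPSC-derived immature dorsal root ganglia neurons. Activity fitted in both directions relative to DMSO baseline.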

Results filed as inconclusive are left out. More than one record can exist for a structure, and the calls need not agree. The source made the active and inactive calls. How the source made its calls, unless noted: active means hit-call score of the fitted dose curve at least 0.9, where 1 is the maximum; inconclusive means response in the unintended direction; inactive means score below 0.9.

As a reminder, the AC50 is the midpoint of the concentration-response curve, whichever way the signal moves. Consider `CC/C(=C(\c1ccccc1)c1ccc(OCCN(C)C)cc1)c1ccccc1`, for which the AC50 in test [1] was 3.89 µM (active); in the test on DIO3 (gene 1735) it was 84.2 µM (active); in test [2] it was 2.87 µM (active); in test [4] it was 5 µM (active); in test [5] it was 0.196 µM (active); in test [6], 3.76 µM (active). In addition, the call (in the test with DIO3 (gene 1735); in [3]) was inactive.

On to `C=C(C)C(=O)OCCC(C)OC(=O)C(=C)C` (stereo not drawn), for which the AC50 with DIO3 (gene 1735) was 36.9 µM (active).

As to `CCn1cc(C(=O)O)c(=O)c2ccc(C)nc21`, the compound was called inactive in [7].

Regarding `CC(=O)c1ccc(C)cc1`, in [7], the compound was called inactive.

With `N#CCCNCCC#N`, the result in test [1], in test [2], in test [5] and in test [6] was inactive.

As for `c1ccc(OCCOc2ccccc2)cc1`, the result in test [3] and in test [7] was inactive.

For the compound `C[C@]12CC[C@@H]3c4ccc(O)cc4CC[C@H]3[C@@H]1CC[C@@H]2O`, the call in [1], in [2], in [4], in [5] and in [6] was inactive. Further, the AC50 in test [4] is 6.6 µM (active).

On to `CCCO[Si](OCCC)(OCCC)OCCC`, for which, in [7], the outcome was inactive.

For the compound `c1ccc2scnc2c1`, the outcome in test [1], in test [2], in test [5] and in test [6] was inactive.

Turning to `CCCCC/C=C\C=C\C(=O)OCC`, the AC50 with DIO3 (gene 1735) was 26.6 µM (active).

For `O=C(c1ccc(OCCN2CCCCC2)cc1)c1c(-c2ccc(O)cc2)sc2cc(O)ccc12`, the outcome in [3] and in [7] was inactive.

For `CC(C)(CO)CO`, the call in test [3] and in test [7] was inactive.

Take `CCCCC(CC)COC(=O)COc1ccc(Cl)cc1C` (stereo not drawn): the outcome in test [1], in test [5] and in [6] was inactive.

Regarding `N[C@@H](CCC(=O)O)C(=O)O`, the call in test [1], in [2], in [4], in test [7], in test [5] and in test [6] was inactive.

On to `CCCCCCCCOC(=O)c1ccc(O)cc1`, for which the AC50 in the test with DIO3 (gene 1735) was 30.7 µM (active).

Turning to `CCCCN(CCO)CCO`, the result in [3] was inactive.

`CC(C)Cc1ccc(C(C)C(=O)O)cc1` (stereo not drawn): the AC50 in test [1] is 15 µM (active); in test [2], 15 µM (active); in test [4] it was 2.98 µM (active); in [5] it was 3.62 µM (active). In addition, the compound was called inactive in test [8], in [9] and in test [6].

Consider `CC(=O)OC/C=C(C)/C=C/C=C(C)/C=C/C1=C(C)CCCC1(C)C`, for which the AC50 in the test with DIO3 (gene 1735) is 37.8 µM (active).

For the compound `CCCCOCCOCCO`, the compound was classed as inactive in test [7].
